# Luciferase inh = inhibitors of firefly (Photinus pyralis) luciferase; P08659; purified P. pyralis luciferase, luminescence, biochemical; Potency, µM (highest dose often 115 µM), most hits filed as inhibitors; hit rate 2.5% among 76,000; AID 1347043; also: nearly all actives have a fitted effect of over 65% in size
# Target sequence (P08659 whole entry, looked up): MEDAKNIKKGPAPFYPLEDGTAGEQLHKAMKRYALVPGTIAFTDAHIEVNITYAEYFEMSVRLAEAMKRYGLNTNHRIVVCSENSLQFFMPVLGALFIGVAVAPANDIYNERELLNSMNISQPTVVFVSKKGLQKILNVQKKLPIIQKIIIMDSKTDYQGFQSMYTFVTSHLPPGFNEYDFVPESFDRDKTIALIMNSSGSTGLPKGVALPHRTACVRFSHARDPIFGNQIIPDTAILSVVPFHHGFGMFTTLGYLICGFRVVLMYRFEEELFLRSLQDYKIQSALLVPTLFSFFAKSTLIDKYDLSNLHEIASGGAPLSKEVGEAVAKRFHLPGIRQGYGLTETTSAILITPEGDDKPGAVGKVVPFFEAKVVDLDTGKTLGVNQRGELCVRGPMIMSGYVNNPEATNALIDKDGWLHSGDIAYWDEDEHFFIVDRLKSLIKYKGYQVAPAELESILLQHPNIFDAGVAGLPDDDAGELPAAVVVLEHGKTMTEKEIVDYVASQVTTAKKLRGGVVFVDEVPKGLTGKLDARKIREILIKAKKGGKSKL
#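 Luminescence read by CCD imager after adding enzyme (10nM final) to wells holding compound, titrated in qHTS. Substrates 10uM each D-luciferin and ATP; buffer 50mM Tris acetate pH 7.5, 10mM Mg acetate, Tween-20, BSA.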
# HEK293 tox = HEK 293 cell cytotoxicity | HEK 293 viability, ATP luminescence (CellTiter-Glo), 48-72 h | Potency, µM (series often up to 115 µM), inactives show at the top dose activity change, negative = cytotoxicity, hits mostly inhibitors | hit rate 6.6% among 94,000; also: nearly all actives have a fitted effect of over 60% in size
#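 Pintool-delivered compounds were incubated with HEK 293 cells (250 cells/well) at 37 degree Celsius for 48 or 72 hr. ATP-dependent luminescence (CellTiter-Glo) then reported remaining viable cells.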
# 3T3 cytotox = NIH 3T3 cell cytotoxicity; hit rate 4.3% among 94,000; NIH 3T3 viability, CellTiter-Glo ATP luminescence, 48-72 h; Potency, µM (titrated, usually from 96.7 µM), without a hit: at the top dose activity change, negative = cytotoxicity, most hits filed as inhibitors; also: nearly all actives have a fitted effect of over 55% in size
#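 NIH 3T3 cells at 400 cells/well received 23 nL of compound by pintool and were incubated 48 or 72 h at 37 °C. Viability was read as ATP-coupled CellTiter-Glo luminescence.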
# hNpr1 antagonist = blocks ANP-stimulated signaling of human Npr1 receptor. hit rate 1.6% among 76,000. Potency, µM (top dose mostly 46.3 µM), inactives show at the top dose activity change, negative = inhibition, actives largely listed as inhibitors. HEK293 hNpr1 GloSensor cGMP, ANP-stimulated luminescence. P16066. AID 1347048; calls by dose curve; also: nearly all actives have a fitted effect of over 60% in size
#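 Compound pre-incubated 30 min at room temperature on GloSensor-loaded HEK293 cells stably carrying hNpr1 and the pGS-40F cGMP biosensor. Stimulation uses hNppA at 0.1 nM final; luminescence is taken at baseline and 20 min post-agonist.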
# The depositor's hits bear a star; i = inactive; ? = inconclusive; . = no result given; [ ] = another dose, or the depositor's remark. The list is not random: actives were taken first. Their share in the collection is about 11%. Unless noted, calls follow the shape of the dose curve; as a rule, active = well fitted curve in the direction sought with a large enough effect; inconclusive = small, poorly fitted or top-dose-only effect, or another doubt; inactive = no such curve, though single readings can be large; an effect the other way counts as inactive or inconclusive. % is scaled to controls: 0 for no effect and ±100 for the full control effect; potency is read from the fitted curve at half-maximal effect.
SMILES,Luciferase inh,HEK293 tox,3T3 cytotox,hNpr1 antagonist
COC1CCN(CC2CCCCCN2C(=O)c2ccccc2)CC1 (centres undefined),i,0.3%,-17.9%,-2.0%
CCOc1ccc2c(n1)CCN(C(=O)Nc1ccccc1OCC)C2,?,?,?,0.0%
COC(=O)c1ccc(CN2C(=O)[C@@H]3C[C@@H](O)CN3C3(CN(Cc4ccc(OC)c5ccccc45)C3)C2=O)cc1,i,?,79.4µM*,-8.6%
Cc1noc2c(-c3cccc(CO)c3)cc(-c3ccc(F)cc3)nc12,i,70.8µM*,?,2.5%[70.6 µM]
O=C(c1ccc(F)c(F)c1)N1CCC(n2cc(-c3nc(-c4ccccc4)no3)nn2)C1 (centres undefined),?,39.8µM*,?,11.2µM*
O=C(Cc1cccc(Cl)c1)N1CCc2nc(C3CC3)nc(-c3ccc(Cl)cc3)c2C1,i,?,?,-3.5%
Cc1cccc(NC(=O)c2cc(-c3ccc[nH]3)n[nH]2)c1,2µM*,-2.0%,-19.3%,-18.1%
CC(C)CCN1C[C@@H]2[C@H](C1)N(CCOc1ccccc1)C(=O)C(C)(C)[S+]2(=O)[O-],i,112µM*,?,5.0%[70.6 µM]
CO[C@H]1[C@H](NC(=O)c2cc(C)nn2C)c2ccccc2C12CCNCC2,i,0.8%,0.4%,2.8%
COCCN1Cc2ccc(NCc3ccccc3)nc2C(C)(C(=O)NC2COC2)C1 (centres undefined),i,?,?,6.9%[70.6 µM]
CN1CC(=O)N(C2CCCNC2)Cc2c(NC3CCCCC3O)ncnc21 (centres undefined),.,i,i,.
C#CCNC(=O)c1cc(-c2ccsc2)c2nncn2n1,.,-24.0%[172 µM],?,.
CC(C)NC(=O)N1C[C@@H](F)[C@@H](OCc2nc3ccccc3o2)C1,i,-6.2%[172 µM],-12.8%[174 µM],-2.2%[70.6 µM]
COc1ccccc1-c1cccc(C(=O)N2CCC[C@H]2C(=O)NC2CC2)c1,.,2.8%,-1.0%,.
COc1ccccc1C(O)c1nc(Nc2cccc(F)c2)n[nH]1 (centres undefined),i,?,-37.1%[138 µM],-4.9%[70.6 µM]
C=CCn1cc2c3c(cccc31)[C@H](CC(C)C)N[C@H](C(=O)NCCOC)C2,?,56.2µM*,89.1µM*,-2.3%[70.6 µM]
CN(C)Cc1cc(C[C@@H]2C[C@H](NC(=O)C3CCC3)C2(C)C)no1,i,?,-25.2%[174 µM],-2.0%[70.6 µM]
Cc1cc(C(=O)N2CCCCCNC(=O)[C@H]3C[C@H](C(=O)N4CCc5ccccc5C4)C[C@H]32)n(C)n1,i,-2.7%,-27.2%,-8.3%
Cc1ccc(-c2ccnc(N(C)CC3CC(=O)N(C(C)(C)C)C3)n2)c(C)n1 (centres undefined),i,79.4µM*,?,-27.4%
O=C(C1CCOCC1)N1CCc2c(n(Cc3ccccc3)n(-c3ccccc3)c2=O)C1,i,3.5%[172 µM],100µM*,-0.6%[70.6 µM]
CC(C)C[C@@H]1N[C@H](C(=O)NC2CC2)Cc2cn(Cc3nccn3C)c3cccc1c23,i,?,?,-7.2%[70.6 µM]
C=CCN1Cc2cc(F)ccc2N(CC(O)COc2ccccc2)CCC1=O (centres undefined),.,44.7µM*,?,.
O=C(CCC1CCCC1)N1CCCC1c1nc(CCOCC2CCOCC2)no1 (centres undefined),i,?,-6.5%,-2.3%
COc1ccccc1C(=O)N1CCCN(c2cc(-c3ccc(F)cc3)[nH]n2)CC1,i,?,?,-12.2%
O=c1cc(-c2cccnc2)oc2c(NCc3ccc(F)cc3)nccc12,i,-58.3%[172 µM],50.1µM*,-5.4%[70.6 µM]
SMILES,Luciferase inh,HEK293 tox,3T3 cytotox,hNpr1 antagonist
Cc1c(-c2ccccc2F)[nH]c2ccc(CNC(=O)C3CCNC3)cc12 (centres undefined),20µM*,?,?,-18.2%
O=C(NCCNC(=O)c1ccccc1Cl)c1ccc(-c2cccc(C(F)(F)F)c2)cc1,.,1.1%,-14.8%,.
COc1ccc(CNC(=O)C2CCCN2Cc2cccc(-c3ccc(C)c(Cl)c3)c2)cc1 (centres undefined),.,35.5µM*,31.6µM*,.
O=C(NC1CCOCC1)c1ccc2c(c1)OCCN(c1ccccc1)C2,i,79.4µM*,?,-18.5%[70.6 µM]
Cc1ccccc1C(=O)N1CCC(N2C(=O)c3c(c(C)nn3-c3ccccc3)C2C2CC2)C1 (centres undefined),.,28.2µM*,?,.
COc1ccc(S(=O)(=O)NC[C@H]2COCc3nc4ccc(C)cc4n32)cc1,i,?,89.1µM*,?

# Screening results: PubChem BioAssay, National Center for Advancing Translational Sciences (NCATS)
